DT40 TDP1 CPT: growth inhibition of DT40 Tdp1-/-;hTDP1 cells with camptothecin (screen for TDP1 inhibitors) | AID 686979 | Potency, µM (doses to about 46.2 µM), most hits filed as inhibitors | 12% of 420,000 active | chicken DT40 Tdp1-/-;hTDP1 cells + 20 nM CPT, ATP luminescence, 48 h; further: nearly all actives have a fitted effect of over 55% in size
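Chicken DT40 Tdp1-/- cells stably complemented with human TDP1 were seeded at 400 cells/well in medium containing 20 nM camptothecin, exposed to pin-transferred compounds, and grown at 37 °C for at least 48 hr. Viability was read as ATP luminescence.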
S2 tox: cell viability loss in ATXN counter-screen | S2 cells (HEK-293 line with an ATXN2-luciferase reporter) viability, CellTiter-Fluor protease fluorescence, 24 h | 0.49% of 400,000 active | Potency, µM (top dose mostly 56.7 µM), hits mostly cytotoxic; further: nearly all actives have a fitted effect of over 40% in size
HepG2 viability: counter-screen for TGF-b inhibitors: cytotoxicity in HepG2 cells. 0.76% of 410,000 active. HepG2 CAGA-GFP viability, ATP luminescence, 18 h. Potency, µM (doses to about 46.1 µM), hits mostly cytotoxic
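CellTiter-Glo luminescence gave cytotoxicity after 18 hours at 37 degrees C. The cells were HepG2 CAGA-GFP in 1% FBS DMEM, stimulated with 500 pg/mL TGF-beta after compound addition. %Activity was normalised to no-cell wells (complete cell-killing) and DMSO (no toxicity), and curves were fitted and classified.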
ATXN2 expr inh: inhibitors of ATXN2 expression | HEK-293 ATXN2-luciferase reporter, luminescence, 24 h | Potency, µM (doses to about 57 µM), most hits filed as inhibitors | 0.72% of 360,000 active | AID 1745845; further: nearly all actives have a fitted effect of over 55% in size
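ATXN2-luciferase reporter cells (luciferase flanked by upstream and downstream ATXN2 gene portions) were treated 24 h at 37 °C with compounds at up to 57 uM. SteadyGlo luminescence gave expression; GF-AFC fluorescence gave viability.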
TGFb SMAD3 inh: blocks TGF-b signaling; HepG2 CAGA-GFP TGF-b/SMAD3 reporter, GFP fluorescence, 18 h; TGF-beta stimulated, 500 pg/mL final; Potency, µM (top dose mostly 46.1 µM), usual class: inhibitors; 1.2% of 410,000 active; AID 588855; further: nearly all actives have a fitted effect of over 65% in size
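HEPG2 CAGA-GFP cells (1000/well, DMEM with 1% FBS) were pre-incubated 2 h at 37 degrees C, given compound by pin tool, then stimulated with TGF-beta at 500 pg/mL final for 18 h before per-cell GFP fluorescence imaging.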
DT40 TDP1 no CPT: qHTS for Inhibitors of human tyrosyl-DNA phosphodiesterase 1 (TDP1): qHTS in cells in absence of CPT; 15% of 420,000 active; Potency, µM (doses to about 46.2 µM), actives largely listed as inhibitors; DT40 Tdp1-/- hTDP1 cells, no CPT, ATP luminescence, 48 h; AID 686978, 2013; further: nearly all actives have a fitted effect of over 55% in size
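Readout: luminescence from CellTiter-Glo after 30 min in the dark at RT. Cells: DT40 Tdp1-/- with stable hTDP1, 400/well. Exposure: compounds alone, ≥48 hr, 37 °C.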
A number is an active result; . = inactive; ? = inconclusive; / = no result given. A selection: hits, their analogues and other compounds. The true share with any hit is near 17%. The call rests on the fitted dose curve; in most records, active means well fitted curve in the direction sought with a large enough effect; inconclusive means small, poorly fitted or top-dose-only effect, or another doubt; inactive means no such curve, though single readings can be large; an effect the other way counts as inactive or inconclusive.

SMILES	DT40 TDP1 CPT	S2 tox	HepG2 viability	ATXN2 expr inh	TGFb SMAD3 inh	DT40 TDP1 no CPT
CCOCCCNc1ncnc2onc(C)c12	.	.	.	.	.	?
Cc1nn(-c2ccccc2)c2c1c(C)c(CCC(=O)N1CCOCC1)c(=O)n2C	23µM	.	.	.	.	?
O=C(c1cccc(C(=O)N2CCN(c3ccccc3)CC2)c1)N1CCN(c2ccccc2)CC1	?	.	.	.	?	15µM
CN(C)CC/C=C1/c2cc(F)ccc2CSc2ccc(F)cc21	?	.	.	.	.	.
CCC1CN(C(=O)N2CCC(C(=O)NCCc3ccc(OC)cc3OC)CC2)c2ccccc2O1 (stereo unspecified)	26µM	.	.	.	.	?
S=C1Cc2ccccc2N1	0.92µM	5.6µM	8.9µM	6.3µM	5.6µM	0.73µM
COc1cccc(N2CCN(C(=O)CN(C)S(=O)(=O)c3ccc4c(c3)c(=O)n(C)c(=O)n4C)CC2)c1	?	.	.	.	.	?
Cc1ccc(C)c(N2CCN(C(=O)c3noc4c3CCCCC4)CC2)c1	?	/	.	/	12.6µM	?
CCCCc1nc(NCCNC(=O)c2ccccc2)c(C#N)c2c1CSC(C)(C)C2	23.1µM	?	.	.	?	13µM
O=[N+]([O-])c1cc(-c2nc(-c3ccccc3)no2)ccc1N1CCN(c2ccccc2)CC1	.	?	.	.	.	?
Cc1ccc(C)c(N2CCN(S(=O)(=O)c3cc(C(=O)Nc4ccc(Oc5ccccc5)cc4)ccc3F)CC2)c1	?	/	.	/	.	?
O=C1NC[C@H](c2ccccc2)N(CCc2cccc(F)c2)C1=O	.	.	.	.	.	.
O=C(CSc1ccc(S(=O)(=O)N2CCOCC2)cn1)Nc1ccc(OC(F)F)cc1	.	.	.	.	.	.
Brc1ccc2oc3c(N4CCOCC4)ncnc3c2c1	?	.	.	.	.	12µM
CC1(C)CC(=O)C2=C(C1)c1c(ccc3ccccc13)NC2c1ccc(OCC(=O)O)cc1 (stereo unspecified)	.	/	.	/	.	?
COC(=O)c1ccc(C23CC4(C2)[C@H](CN(Cc2ccc(-c5ccccc5)cc2)[C@@H]4c2ccccc2)C3c2ccc(C(F)(F)F)cc2)cc1 (stereo partly specified)	?	.	.	.	.	?
COP(=O)(OC)OC(C(=O)c1ccccc1)c1ccccc1 (stereo unspecified)	.	/	/	/	/	.
CC(C)(O)c1[nH]c2cc(C(F)(F)F)ccc2c1C(C)(C)O	?	.	.	.	.	.
O=S(=O)(c1ccc(F)cc1)c1nc(-c2ccccc2)oc1N1CCOCC1	.	?	.	.	.	.
CCCCc1c(-c2ccccc2OC)ncn1C1CCCC1	18.4µM	/	/	?	/	10.3µM
CCN(CC)CCN(C(=O)CCS(=O)(=O)c1ccccc1)c1nc2cc(C)cc(C)c2s1	21µM	.	18µM	.	16µM	?
CCOC(=O)Cc1cc(-c2ccc(F)cc2)nc2ccc3ccccc3c12	?	.	.	.	?	29µM
COc1ccc(CC2=CC(=O)c3ccccc3C2=O)cc1	1.84µM	?	.	/	?	2.06µM
Cc1ccccc1OCC(O)CN(CCO)Cc1ccccc1 (stereo unspecified)	.	.	.	.	.	.
Cc1ccc(N=C2NC(=O)/C(=C\c3ccc(C)s3)S2)cc1	.	.	.	.	.	?
